# aSyn 5UTR act = Activators via SNCA 5'UTR binding, MLPCN; hit rate 7.1% among 300,000; activity score, % (tested at 7.5 µM), hits read low; alpha-synuclein 5'UTR reporter, activators screen; in the data active = activity score below about -60%
# Active calls of the source: *. Not all results are given here.
SMILES,aSyn 5UTR act
COc1ccc(/C=C(\C#N)c2nc3ccccc3[nH]2)cc1O,-144.3*
Cc1ccc(C(=O)N/N=C2\CCc3ccccc32)c(C)c1,-139.1*
O=C(COC(=O)c1ccc(-c2nnc(-c3ccccc3)o2)cc1)c1ccccc1,-125.7*
CCCCOc1ccc(CSc2nc(C)[nH]c2[N+](=O)[O-])cc1[N+](=O)[O-],-64.9*
CC(C)CCNC(=S)Nc1ccc([N+](=O)[O-])cc1,-63.1*
N/C(=N\OC(=O)Nc1ccc(Cl)cc1)c1ncc(C(F)(F)F)cc1Cl,-72.9*
N#C/C(=N\Nc1cccc2ccccc12)c1nnc2n1CCCCC2,-70.9*
COc1ccc(C(=O)c2cc3cccc(OC)c3o2)cc1,-161.5*
O=C(CN1C(=O)c2ccccc2S1(=O)=O)c1ccc(F)cc1,91.6
COc1cc(CNCCc2ccc(S(N)(=O)=O)cc2)ccc1OCc1ccc(Cl)cc1,-64.2*
COc1cccc(NC(=O)/C=C/c2ccc([N+](=O)[O-])cc2)c1,-84.1*
Cc1nnc(Nc2ccc3c(c2)OCO3)c2ccccc12,-80.3*
O=C(CCc1ccncc1)NC1CCCc2c1cnn2-c1cc(F)cc(F)c1 (stereo unspecified),78.7
Cc1[nH]c2ccccc2c1-c1nc2ccccc2[nH]1,-78.5*
Cc1ccc2nc(Cl)c(/C=C/C(=O)c3ccco3)cc2c1,-151.2*
Cc1ccc(C(=O)CC(=O)c2ccccc2)cc1,-237.9*
Brc1ccc(C2C3=C(Nc4ncnn42)c2ccccc2OC3c2ccncc2)cc1 (stereo unspecified),70.5
COc1ccc(C(=O)c2oc3ccccc3c2N)cc1,-179.2*
COc1ccc(C(=O)Nc2ccc(Cl)cn2)cc1Cl,-181.5*
O=C(CSc1ncccc1-c1nc2ccccc2[nH]1)Nc1ccc2c(c1)OCCO2,-71.1*
CCc1ccccc1NC(=O)c1cccc(NC(=O)/C=C/c2ccco2)c1,-100.0*
O=C(Nc1ccc2c(c1)CCC2)c1ccccc1Br,-128.6*
COc1ncnc2sc(-c3ccccc3)cc12,-168.0*
CCOC(=O)N1CCN(S(=O)(=O)c2ccc(C(=O)NNc3nc4c(C)cc(C)cc4s3)cc2)CC1,71.4
Cc1nc(N)sc1C(=O)N/N=C/c1c[nH]c2ccccc12,-79.4*
SMILES,aSyn 5UTR act
CCOC(=O)c1ccc(NC(=O)Nc2ccon2)cc1,64.2
COc1cc2c(OC(C)=O)c3c(c(-c4ccc5c(c4)OCO5)c2cc1OC)C(=O)OC3,113.0
CCCCN1CC(O)=C(c2nc3ccccc3s2)C1=N,-167.4*
O=[N+]([O-])c1ccc(/C=C/c2ccc3cccc([N+](=O)[O-])c3n2)cc1,-92.2*
Cc1ccc(-c2ccc(SCC(=O)c3ccccc3)nn2)cc1,-64.9*
CC(=O)N1CCOc2ccc(S(=O)(=O)N3CCCCC3)cc21,-250.3*
Brc1cc2c(cc1/C=N/Nc1nc3ccccc3s1)OCO2,-116.9*
CCN(C(=O)c1cccs1)c1nc(-c2ccc(OC)cc2)cs1,-130.5*
CN(C)c1ccc(NC(=O)c2ccc([N+](=O)[O-])cc2Cl)cc1,-76.1*
CCCCCC(=O)N[C@@H](c1ccccc1)[C@@H](O)C(=O)O[C@H]1C[C@@]2(O)[C@@H](OC(=O)c3ccccc3)C3[C@](C)(C(=O)[C@H](OC(C)=O)C(=C1C)C2(C)C)[C@@H](O)C[C@H]1OC[C@@]31OC(C)=O (stereo partly specified),87.2
C/C(=N\OCC(=O)NCC(F)(F)F)c1cc2ccccc2o1,-75.6*
COC(=O)CCC(=O)c1oc2ccc(OC)cc2c1N,-62.0*
COc1ccc(NC(=O)/C=C/c2ccc(F)cc2)cn1,-113.9*
Cc1ccc(Oc2cnc3ccccc3n2)cc1,-127.4*
CCOC(=O)CNC(=O)c1cc(-c2ccc3c(c2)OCCO3)oc1C,-99.5*
CCOc1ccc(/C=C/C(=O)c2ccccc2)cc1OC,-112.5*
C=CCn1cccc(C(=O)Nc2ccc(SC)cc2)c1=O,-155.1*
CC(C)C[C@@H](CSc1ccc(Br)cc1)N1CCN(C)CCC1=O,-140.9*
CCOC(=O)c1cc(-c2ccc(N)cc2)sc1N,-76.2*
COc1ccc(NC(=O)Nc2nnc(-c3ccccc3F)s2)cc1,-134.3*
O=[N+]([O-])c1ccccc1N/N=C\c1ccccc1F,-165.3*
Brc1ccc(CNc2ccc3ncccc3c2)cc1,-193.7*
COc1cc(-c2ccc(NC(=O)NC3CC3)c(OC)c2)ccc1NC(=O)NC1CC1,-99.1*
CCOC(=O)c1ccc(NC(=O)Nc2ncccc2C)cc1,-102.4*
Cc1ccnc(NC(=O)CCC2CCCCC2)c1,-193.3*
SMILES,aSyn 5UTR act
Cc1cccc(-n2ncc3c(NNC(=O)c4ccco4)ncnc32)c1,-132.9*
C[C@H]1C=CC(=O)O[C@H]1c1ccccc1,-142.4*
Cn1sc(NC(=O)c2cccc(Cl)c2)nc1=O,-118.2*
O=C(NCCCCCCNC(=O)c1ccc(Br)s1)c1ccc(Br)s1,-108.3*
O=C1C=C(N2CCCCCC2)C(=O)N1c1ccc(Cl)cc1,-170.7*
O=C(OCn1ncc(Br)c(Br)c1=O)c1c(F)cccc1F,60.6
Cc1c(C(=O)NNC(=S)Nc2cccc(Cl)c2)nnn1-c1ccccc1,-68.8*
CSC1=NSC2=NC(=O)/C(=C\c3cccs3)C(=N)N12,-198.9*
CCOC(=O)C1CCN(C(=O)c2cc(COc3ccc(F)cc3F)on2)CC1,-144.0*
O=C(/C=C/c1ccco1)Nc1ccc2c(c1)OCO2,-187.7*
O=C(NCCc1ccccc1)c1ccccc1NS(=O)(=O)N1CCCC1,-88.1*
COc1ccc(OCc2cc(C(=O)N(C)Cc3cnccn3)no2)c(Cl)c1,-71.1*
COc1ccc(SC[C@H](CC(C)C)N2CCN(C)CCC2=O)cc1,-86.2*
Cc1ccnc(NC(=O)C2CCN(S(=O)(=O)c3ccc(Cl)c(C(F)(F)F)c3)CC2)c1,-63.4*
O=C1NC(=O)/C(=C\c2ccc(OCc3cccc(C(=O)O)c3)c(Cl)c2)N1,69.9
COc1ccc(-c2cn3c(C)c(C(=O)NC(C)C)sc3n2)cc1,-77.8*
CC(C)(C)c1ccc(NC(=O)Nc2ccc(OCC(=O)N3CCOCC3)cc2)cc1,-72.3*
CC(C)(C)c1ccc(C(=O)NCC(=O)N2CCCC2)cc1,-74.5*
O=C(NN1CCCCC1)c1cccc(COc2ccc(Cl)cc2)c1,-167.4*
CNc1ccc(/C=C2\COc3ccccc3C2=O)cc1[N+](=O)[O-],-117.5*
CCN1/C(=C/c2sc(-c3ccccc3C)c[n+]2C)Sc2ccccc21,94.4
CCCCOC(=O)Nc1cccc(C(=O)OCC)c1,-68.0*
Clc1nc2ccccc2cc1-c1nnn(-c2ccccc2Br)n1,-127.9*
CCCCc1ccc(NC(=O)CC(C)C)cc1,-69.7*
O=C1N=C(N2CCCCC2)S/C1=C/C1=Cc2ccccc2OC1,-102.8*
SMILES,aSyn 5UTR act
Cn1c(=O)c(C(=O)NCc2ccccc2Cl)c(O)c2ccccc21,-78.0*
CCCC(=O)Nc1nc2ccc(OCC)cc2s1,-104.9*
O=C(NCc1cccs1)c1ccc2c(c1)OCCO2,-70.1*
CCN(CC)S(=O)(=O)c1cc(C(=O)NC2CCCCC2)ccc1C,-111.4*
Cc1cc(Br)ccc1OCC(=O)NC1CCCC1,-66.3*
O=C(Nc1nccs1)c1ccc(CSc2ccccc2)o1,-125.8*
O=C(Nc1ccc(Cl)cc1)c1sccc1-n1cccc1,-65.9*
O=C(N/N=C/c1cc2c(cc1[N+](=O)[O-])OCO2)c1ccccn1,-81.2*
CNc1nn(-c2cccc(Cl)c2)nc1N,-97.1*
O=C(N/N=C/c1ccccc1[N+](=O)[O-])C(=O)N1CCCC1,-71.7*
COc1ccc(C(=O)N/N=C/c2ccc(SC)cc2)cc1,-64.7*
COc1ccc(N2C(=O)c3ccccc3NC2c2ccc(OC)c(CSc3ccccn3)c2)cc1 (stereo unspecified),-89.0*
CCCCNC(=S)N=Nc1c(O)[nH]c2ccccc12,-81.3*
CCN(CC)S(=O)(=O)c1ccc2nc(NC(=O)c3ccco3)sc2c1,-63.2*
